In paper PMC7862700, “An all-to-all approach to the identification of sequence-specific readers for epigenetic DNA modifications on cytosine”:

Columns and labels:
Experiment in all cases: DAPPL (digital affinity profiling via proximity ligation, sequencing); 10 mM Tris-HCl pH 7.5, 50 mM NaCl, 1 mM DTT, 4% glycerol, room temperature, 30 min; GST-TFs on glutathione beads, 16-mer random dsDNA library, 0.1% formaldehyde crosslink after washing; high values mean tight binding
Conditions in all cases: protein: recombinant; tags: N-terminal GST; dsDNA, one strand shown
ERF = target: T1, ERF (Homo sapiens, UniProt P50548 1-548)
T1 sequence: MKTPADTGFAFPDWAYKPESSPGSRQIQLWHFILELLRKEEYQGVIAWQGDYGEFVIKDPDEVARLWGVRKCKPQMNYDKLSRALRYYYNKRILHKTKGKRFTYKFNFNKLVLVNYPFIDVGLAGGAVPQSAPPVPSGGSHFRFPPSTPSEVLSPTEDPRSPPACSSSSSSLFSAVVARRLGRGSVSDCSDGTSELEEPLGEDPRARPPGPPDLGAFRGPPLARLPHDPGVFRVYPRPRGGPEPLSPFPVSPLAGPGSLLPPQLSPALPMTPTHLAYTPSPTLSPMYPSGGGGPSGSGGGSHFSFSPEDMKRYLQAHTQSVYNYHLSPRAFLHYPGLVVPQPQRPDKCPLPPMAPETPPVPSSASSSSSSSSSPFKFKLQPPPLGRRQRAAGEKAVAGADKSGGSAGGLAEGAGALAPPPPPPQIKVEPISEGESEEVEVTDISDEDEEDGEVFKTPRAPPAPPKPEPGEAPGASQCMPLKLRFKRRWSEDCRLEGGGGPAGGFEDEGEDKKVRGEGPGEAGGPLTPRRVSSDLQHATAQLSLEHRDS
Outline: (§1)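 Binding signal is each hexamer's read frequency for a factor divided by its frequency in the tag-only sample. The factors were GST-fused human transcription factors from yeast, captured on glutathione beads, DNA-barcoded and pooled with that sample. Pools were incubated with 200 nmole of a random double-stranded 16-mer DNA library in Tris/NaCl/DTT/glycerol buffer at room temperature for 30 min, then washed, crosslinked with 0.1% formaldehyde, proximity-ligated with BsaI/T4 ligase (1 h, 37 °C), PCR-amplified and sequenced on an Illumina NextSeq500.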

ETV3L = target: T2, ETV3L (Homo sapiens, UniProt Q6ZN32 1-361)
T2 sequence: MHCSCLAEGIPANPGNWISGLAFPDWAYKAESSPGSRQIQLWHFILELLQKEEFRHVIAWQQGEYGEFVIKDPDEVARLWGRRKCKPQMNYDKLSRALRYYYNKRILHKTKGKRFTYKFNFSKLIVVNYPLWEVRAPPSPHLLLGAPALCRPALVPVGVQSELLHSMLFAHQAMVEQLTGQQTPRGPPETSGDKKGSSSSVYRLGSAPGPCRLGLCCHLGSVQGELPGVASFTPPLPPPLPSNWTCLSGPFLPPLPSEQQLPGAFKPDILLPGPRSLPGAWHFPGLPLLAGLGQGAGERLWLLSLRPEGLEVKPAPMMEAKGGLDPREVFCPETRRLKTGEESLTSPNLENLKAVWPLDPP
Outline: as §1

ETS2 = target: T3, ETS2 (Homo sapiens, UniProt P15036 1-469)
T3 sequence: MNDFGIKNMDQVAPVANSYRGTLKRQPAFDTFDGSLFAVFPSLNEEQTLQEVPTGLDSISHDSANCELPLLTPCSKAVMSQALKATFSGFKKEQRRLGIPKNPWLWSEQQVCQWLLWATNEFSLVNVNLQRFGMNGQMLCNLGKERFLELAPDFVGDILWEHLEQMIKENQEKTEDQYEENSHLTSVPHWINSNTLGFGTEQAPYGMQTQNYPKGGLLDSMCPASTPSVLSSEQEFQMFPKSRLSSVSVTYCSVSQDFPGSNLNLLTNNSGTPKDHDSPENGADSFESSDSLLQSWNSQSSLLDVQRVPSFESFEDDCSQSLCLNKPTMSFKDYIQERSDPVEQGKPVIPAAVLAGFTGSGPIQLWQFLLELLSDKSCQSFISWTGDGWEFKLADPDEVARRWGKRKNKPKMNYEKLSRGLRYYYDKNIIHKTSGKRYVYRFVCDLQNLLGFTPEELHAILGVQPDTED
Outline: as §1

SPDEF = target: T4, SPDEF (Homo sapiens, UniProt O95238 1-335)
T4 sequence: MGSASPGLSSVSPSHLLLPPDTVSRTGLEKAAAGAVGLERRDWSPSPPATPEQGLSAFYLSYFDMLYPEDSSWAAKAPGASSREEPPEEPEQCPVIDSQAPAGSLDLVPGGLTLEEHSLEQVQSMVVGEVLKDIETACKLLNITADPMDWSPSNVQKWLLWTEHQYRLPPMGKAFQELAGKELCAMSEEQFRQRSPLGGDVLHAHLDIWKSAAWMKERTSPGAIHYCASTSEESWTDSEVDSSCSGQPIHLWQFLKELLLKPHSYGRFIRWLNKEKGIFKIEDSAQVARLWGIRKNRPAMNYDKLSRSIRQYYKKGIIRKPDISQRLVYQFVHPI
Outline: as §1

ETV7 = target: T5, ETV7 (Homo sapiens, UniProt Q9Y603 1-341)
T5 sequence: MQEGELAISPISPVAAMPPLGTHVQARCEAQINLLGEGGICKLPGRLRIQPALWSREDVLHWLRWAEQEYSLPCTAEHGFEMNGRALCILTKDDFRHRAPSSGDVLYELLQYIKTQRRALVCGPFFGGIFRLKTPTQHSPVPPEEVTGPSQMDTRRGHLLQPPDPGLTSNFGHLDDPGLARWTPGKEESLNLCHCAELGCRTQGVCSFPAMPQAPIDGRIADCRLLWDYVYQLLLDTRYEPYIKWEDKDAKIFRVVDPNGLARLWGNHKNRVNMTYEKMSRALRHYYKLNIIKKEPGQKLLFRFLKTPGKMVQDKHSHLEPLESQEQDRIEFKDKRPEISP
Outline: as §1

ELF5 = target: T6, ELF5 (Homo sapiens, UniProt Q9UKW6-2 1-255)
T6 sequence: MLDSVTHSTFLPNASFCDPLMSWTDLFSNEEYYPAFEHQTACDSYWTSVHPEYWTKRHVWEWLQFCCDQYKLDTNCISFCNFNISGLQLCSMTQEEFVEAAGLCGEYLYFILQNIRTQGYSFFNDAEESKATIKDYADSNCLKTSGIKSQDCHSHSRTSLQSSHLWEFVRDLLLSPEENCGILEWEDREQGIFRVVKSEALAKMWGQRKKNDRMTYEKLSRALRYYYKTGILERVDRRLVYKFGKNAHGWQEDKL
Outline: as §1

ETV3 = target: T7, ETV3 (Homo sapiens, UniProt P41162-2 1-143)
T7 sequence: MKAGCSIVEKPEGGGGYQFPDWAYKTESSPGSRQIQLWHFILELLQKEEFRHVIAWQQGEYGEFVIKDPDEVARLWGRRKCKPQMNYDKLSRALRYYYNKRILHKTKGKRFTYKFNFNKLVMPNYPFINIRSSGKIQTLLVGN
Outline: as §1

ETV6 = ETV6 (Homo sapiens, UniProt P41212 1-452)
Outline: as §1

Chain of ETV6 (P41212 whole entry): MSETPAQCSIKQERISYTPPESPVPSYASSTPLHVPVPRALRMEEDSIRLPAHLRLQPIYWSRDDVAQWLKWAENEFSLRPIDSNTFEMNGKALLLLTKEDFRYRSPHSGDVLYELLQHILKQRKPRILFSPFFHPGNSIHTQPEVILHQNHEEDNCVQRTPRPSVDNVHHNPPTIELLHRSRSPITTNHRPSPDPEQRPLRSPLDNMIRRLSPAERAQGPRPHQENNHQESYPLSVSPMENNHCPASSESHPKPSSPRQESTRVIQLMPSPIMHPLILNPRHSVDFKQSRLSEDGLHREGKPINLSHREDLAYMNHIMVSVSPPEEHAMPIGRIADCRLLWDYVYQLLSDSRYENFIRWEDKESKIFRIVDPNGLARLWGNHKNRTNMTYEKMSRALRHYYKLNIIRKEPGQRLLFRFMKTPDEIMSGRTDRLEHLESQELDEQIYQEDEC

Row | Sequence | binding signal (ERF) | binding signal (ETV3L) | binding signal (ETS2) | binding signal (SPDEF) | binding signal (ETV7) | binding signal (ELF5) | binding signal (ETV3) | binding signal (ETV6)
1 | TCCCCT | 1.69 fold enrichment (6-mer frequency, TF over GST control) | 1.64 fold enrichment (6-mer frequency, TF over GST control) | 1.69 fold enrichment (6-mer frequency, TF over GST control) | 1.54 fold enrichment (6-mer frequency, TF over GST control) | 1.58 fold enrichment (6-mer frequency, TF over GST control) | 1.76 fold enrichment (6-mer frequency, TF over GST control) | 1.54 fold enrichment (6-mer frequency, TF over GST control) | 1.65 fold enrichment (6-mer frequency, TF over GST control)
2 | CAAGAT | 1.06 fold enrichment (6-mer frequency, TF over GST control) | 1.13 fold enrichment (6-mer frequency, TF over GST control) | 1.06 fold enrichment (6-mer frequency, TF over GST control) | 1.26 fold enrichment (6-mer frequency, TF over GST control) | 1.02 fold enrichment (6-mer frequency, TF over GST control) | 1.01 fold enrichment (6-mer frequency, TF over GST control) | 1.08 fold enrichment (6-mer frequency, TF over GST control) | 1.01 fold enrichment (6-mer frequency, TF over GST control)
3 | TGTTCC | 1.75 fold enrichment (6-mer frequency, TF over GST control) | 1.62 fold enrichment (6-mer frequency, TF over GST control) | 1.75 fold enrichment (6-mer frequency, TF over GST control) | 2.03 fold enrichment (6-mer frequency, TF over GST control) | 1.68 fold enrichment (6-mer frequency, TF over GST control) | 2.3 fold enrichment (6-mer frequency, TF over GST control) | 1.85 fold enrichment (6-mer frequency, TF over GST control) | 1.69 fold enrichment (6-mer frequency, TF over GST control)
4 | AAACCC | 1.28 fold enrichment (6-mer frequency, TF over GST control) | 1.29 fold enrichment (6-mer frequency, TF over GST control) | 1.26 fold enrichment (6-mer frequency, TF over GST control) | 1.34 fold enrichment (6-mer frequency, TF over GST control) | 1.25 fold enrichment (6-mer frequency, TF over GST control) | 1.31 fold enrichment (6-mer frequency, TF over GST control) | 1.29 fold enrichment (6-mer frequency, TF over GST control) | 1.34 fold enrichment (6-mer frequency, TF over GST control)
5 | TACTTG | 1.39 fold enrichment (6-mer frequency, TF over GST control) | 1.45 fold enrichment (6-mer frequency, TF over GST control) | 1.24 fold enrichment (6-mer frequency, TF over GST control) | 1.21 fold enrichment (6-mer frequency, TF over GST control) | 1.34 fold enrichment (6-mer frequency, TF over GST control) | 1.35 fold enrichment (6-mer frequency, TF over GST control) | 1.34 fold enrichment (6-mer frequency, TF over GST control) | 1.24 fold enrichment (6-mer frequency, TF over GST control)
6 | ATTGAT | 1.34 fold enrichment (6-mer frequency, TF over GST control) | 1.31 fold enrichment (6-mer frequency, TF over GST control) | 1.29 fold enrichment (6-mer frequency, TF over GST control) | 1.32 fold enrichment (6-mer frequency, TF over GST control) | 1.23 fold enrichment (6-mer frequency, TF over GST control) | 1.27 fold enrichment (6-mer frequency, TF over GST control) | 1.33 fold enrichment (6-mer frequency, TF over GST control) | 1.24 fold enrichment (6-mer frequency, TF over GST control)
7 | GTTCCT | 1.49 fold enrichment (6-mer frequency, TF over GST control) | 1.71 fold enrichment (6-mer frequency, TF over GST control) | 1.75 fold enrichment (6-mer frequency, TF over GST control) | 1.74 fold enrichment (6-mer frequency, TF over GST control) | 1.67 fold enrichment (6-mer frequency, TF over GST control) | 2.54 fold enrichment (6-mer frequency, TF over GST control) | 1.88 fold enrichment (6-mer frequency, TF over GST control) | 1.82 fold enrichment (6-mer frequency, TF over GST control)
8 | AACTAA | 1.36 fold enrichment (6-mer frequency, TF over GST control) | 1.25 fold enrichment (6-mer frequency, TF over GST control) | 1.4 fold enrichment (6-mer frequency, TF over GST control) | 1.31 fold enrichment (6-mer frequency, TF over GST control) | 1.33 fold enrichment (6-mer frequency, TF over GST control) | 1.38 fold enrichment (6-mer frequency, TF over GST control) | 1.29 fold enrichment (6-mer frequency, TF over GST control) | 1.42 fold enrichment (6-mer frequency, TF over GST control)
9 | CTTCTG | 1.28 fold enrichment (6-mer frequency, TF over GST control) | 1.47 fold enrichment (6-mer frequency, TF over GST control) | 1.34 fold enrichment (6-mer frequency, TF over GST control) | 1.26 fold enrichment (6-mer frequency, TF over GST control) | 1.2 fold enrichment (6-mer frequency, TF over GST control) | 1.39 fold enrichment (6-mer frequency, TF over GST control) | 1.28 fold enrichment (6-mer frequency, TF over GST control) | 1.38 fold enrichment (6-mer frequency, TF over GST control)
10 | TATAGT | 1.16 fold enrichment (6-mer frequency, TF over GST control) | 1.06 fold enrichment (6-mer frequency, TF over GST control) | 1.02 fold enrichment (6-mer frequency, TF over GST control) | 1.02 fold enrichment (6-mer frequency, TF over GST control) | 1.2 fold enrichment (6-mer frequency, TF over GST control) | 1.04 fold enrichment (6-mer frequency, TF over GST control) | 1.06 fold enrichment (6-mer frequency, TF over GST control) | 1.09 fold enrichment (6-mer frequency, TF over GST control)
11 | CTGCAA | 1.28 fold enrichment (6-mer frequency, TF over GST control) | 1.35 fold enrichment (6-mer frequency, TF over GST control) | 1.31 fold enrichment (6-mer frequency, TF over GST control) | 1.11 fold enrichment (6-mer frequency, TF over GST control) | 1.16 fold enrichment (6-mer frequency, TF over GST control) | 1.17 fold enrichment (6-mer frequency, TF over GST control) | 1.26 fold enrichment (6-mer frequency, TF over GST control) | 1.33 fold enrichment (6-mer frequency, TF over GST control)
12 | CTTTGT | 1.3 fold enrichment (6-mer frequency, TF over GST control) | 1.41 fold enrichment (6-mer frequency, TF over GST control) | 1.24 fold enrichment (6-mer frequency, TF over GST control) | 1.21 fold enrichment (6-mer frequency, TF over GST control) | 1.36 fold enrichment (6-mer frequency, TF over GST control) | 1.24 fold enrichment (6-mer frequency, TF over GST control) | 1.32 fold enrichment (6-mer frequency, TF over GST control) | 1.31 fold enrichment (6-mer frequency, TF over GST control)
